The results in this text go back to PubChem BioAssay (NCI).

This is part of a sample that, as a whole, favours compounds with a hit. Of some 83,000 tested, about 20% had one in any assay.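 Step 1: grow cells in 96-well plates. Step 2: add test compound at a single concentration. Step 3: incubate 48 h. Step 4: record percent growth.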 Values without a mark were called inactive. Activity calls are given as the source filed them. Rule for the calls: active = growth percent below 10; inactive = the rest.

In the test the test system is HL-60(TB) leukemia. In words: NCI-60 one-dose screen, 48 h (100 = growth as untreated, 0 = no growth, -100 = all killed). Particulars: 10 µM unless noted.
Consider `OC(c1cc(-c2ccc(C(F)(F)F)cc2)nc(-c2ccc(C(F)(F)F)cc2)c1)C1CCCCN1` (stereo not given), for which the growth is -61.8% (active).

As for `O=C(c1ccccc1)c1cccc(C(Br)Br)c1`, the growth is 87.6%.

For `CC(=O)Cc1cccnc1`, the growth is 82.4%.

With `O=C(NCCN1CCC(O)CC1)c1cc2c(o1)C(=O)c1ccccc1C2=O`, the growth was -13.9% (active).

Take `CCN1C(=O)N(CC)C2Nn3c(s/c(=C\c4cccc(F)c4)c3=O)=NC21` (stereo not given): the growth was 38.6%.

As for `c1ccc(-c2c(-c3ccccc3)[n+](Cc3ccc4ccccc4c3)cn2Cc2ccc3ccccc3c2)cc1`, the growth is -67.1% (active).

In the case of `COc1ccc(C(=O)/C=C/c2ccc(OCc3ccccc3)c(OC)c2)cc1OC`, the growth was 48.8%.

With `O=c1sn(-c2cccc3ccccc23)c(=O)n1Cc1ccccc1`, the growth was 51.2%.

Consider `O=C1OCC2=C1C(c1cccc(C(F)(F)F)c1)c1cc3c(cc1N2CCO)OCO3` (stereo not given), for which the growth is -24.9% (active).

With `Cc1cc(O)c2c(c1)C1OC(=O)CCCCCN1C1=C2C(=O)c2cccc(OC3CC(O)C(O)C(C)O3)c2C1=O` (stereo not given), the growth is 79.2%.

On to `Cc1ccc(C2=NN(c3ccc(S(N)(=O)=O)cc3)C(c3cn(-c4ccccc4)nc3-c3ccccc3)C2)cc1` (stereo not given), for which the growth is 16.5%.

With `CN1C(=O)N(C)C2C1NN=c1s/c(=C\c3ccsc3)c(=O)n12` (stereo not given), the growth was 5.85% (active).

As to `OCCNC(=S)Nc1ccc(-c2nc(N3C[C@H]4CC[C@@H](C3)O4)c3cccn3n2)cc1`, the growth is 38.2%.

Consider `N=c1c(C(=O)OCc2ccccc2)ncc(CCl)n1O`, for which the growth is 81.4%.

`C=CCOC(=O)C1=C(C)N(CC)C(=O)NC1c1c(Cl)n(C)c2ccccc12` (stereo not given): the growth is 99.2%.

As to `COc1ccc2cc(-c3ccc(-c4ccc(C(=N)N)s4)s3)ccc2c1`, the growth was 36.5%.

Regarding `c1ccc2c(c1)Nc1cc3ccccc3cc1N2`, the growth is 7.75% (active).

For the compound `CCOc1cc(/C=C/C(=O)C(C(=O)/C=C/c2ccc(OC(=O)CNc3nnc(C)s3)c(OCC)c2)C(=O)CNc2nnc(C)s2)ccc1OC(=O)CNc1nnc(C)s1`, the growth is -46.4% (active).

As for `CC(C)NCC(O)COc1ccc(CC(N)=O)cc1` (stereo not given), the growth is 101%.

As for `CCCc1cc(=O)n2c(C(=O)Nc3ccc(F)cc3)c(C(=O)Nc3ccc(F)cc3)sc2n1`, the growth was 106% [30 µM].

Turning to `COc1ccc(C2CC(c3cccc(Nc4ccncc4)c3)=NN2c2ccccc2)cc1` (stereo not given), the growth is -32.8% (active).

Consider `NC(=O)c1c(OCc2c(F)cc(Br)cc2F)nsc1NC(=O)NCCCCN1CCCC1`, for which the growth was -64.6% (active).

As for `CC/C=C\CCC/C=C1/C(=O)C=C[C@@H]1C/C=C\CCCC(=O)O`, the growth is 10.9%.

Regarding `CCOc1ccc(-n2c(-c3cc(OC)c(OC)c(OC)c3)nnc2-c2ccc(OC)cc2N)cc1`, the growth is 28.5%.

For the compound `C[C@H]1[C@H](C)CC[C@]2(C(=O)NCC#CCN3CCN(C)CC3)CC[C@]3(C)C(=CC[C@@H]4[C@@]5(C)Cc6c([nH]c7ccccc67)C(C)(C)[C@@H]5CC[C@]43C)[C@H]12`, the growth is 63.9%.

As to `CCOC(=O)CCN(c1c(Cl)ssc1=O)C(C)C`, the growth is 101%.

With `N#C/C(=C1C=C/C(=N/O)C(Cl)=C/1)c1ccc(Cl)cc1`, the growth is 61.1%.

Consider `CCCCOc1nc2cc(Cl)ccc2cc1/C=C/c1cc(/C=C/c2cc3ccc(Cl)cc3nc2OCCCC)n(-c2ccccc2)n1`, for which the growth was 77.8%.

Regarding `CCC(C)/C(=C\C#N)NCCCN/C(=C/C#N)C(C)CC` (stereo not given), the growth was 64.6%.

With `C=C(C)[C@@H]1CC[C@]2(C(=O)O)CC[C@]3(C)[C@H](CC[C@@H]4[C@@]5(C)CCC(NC(=O)c6cccc(OC(C)=O)c6OC(C)=O)C(C)(C)[C@@H]5CC[C@]43C)[C@@H]12` (stereo not given in full), the growth is -13.1% (active).

`COc1cc2nc3cc([N+](=O)[O-])ccc3c(NCCCNCC(C)(C)O)c2cc1OC`: the growth was -0.733% (active).

With `COC(=O)c1ccc2[nH]c(O)c(C(=Nc3ccc(N(C)C(=O)CN4CCN(C)CC4)cc3)c3ccc(OC)cc3)c2c1`, the growth was -13.8% (active).

For `COc1cc(C(C)c2ccc3c(ccn3C)c2)cc(OC)c1OC` (stereo not given), the growth was -12.1% (active).

`COc1ccc(C2=NN(/C=C3\SC(=O)NC3=Nc3ccc(F)cc3)C(c3ccc(F)cc3)C2)cc1` (stereo not given): the growth was 98.1%.

Take `CCN(CC)/C([O-])=c1\cccc\c1=C1\N=C(c2ccccc2)N=C1[n+]1ccc(-c2ccccc2)cc1`: the growth was 92.2%.

Take `COc1ccc2c(c1)c(-c1noc(-c3cn(C)c4ncc(F)cc34)n1)cn2C`: the growth was 84.6%.

Take `COC(=O)c1ccc2nc(-c3cc4ccccc4n3C)n(CCCCOc3cc4c(cc3OC)C(=O)N3CCC[C@H]3C=N4)c2c1`: the growth was -36.2% (active).

With `Nc1cc2c(cc1Br)[nH]c(=O)c1ccccc12`, the growth is 91%.

On to `CNC(=O)c1cc(-n2ccc3cc(NC(=O)c4ccc(N5CCOCC5)c(C(F)(F)F)c4)ccc32)ccn1`, for which the growth was 66.3%.

With `CCOc1ccccc1-c1cc(-c2cccs2)c(C#N)c(=O)[nH]1`, the growth was 78.9%.
